{"source": "PubChem BioAssay AID2284172", "about": "(EPA ToxCast)", "target": "rat Cav1.2 (L-type), conducted at France lab site, Cacna1a (gene 25398) (UniProt P54282)", "sequence (P54282 whole entry, looked up)": "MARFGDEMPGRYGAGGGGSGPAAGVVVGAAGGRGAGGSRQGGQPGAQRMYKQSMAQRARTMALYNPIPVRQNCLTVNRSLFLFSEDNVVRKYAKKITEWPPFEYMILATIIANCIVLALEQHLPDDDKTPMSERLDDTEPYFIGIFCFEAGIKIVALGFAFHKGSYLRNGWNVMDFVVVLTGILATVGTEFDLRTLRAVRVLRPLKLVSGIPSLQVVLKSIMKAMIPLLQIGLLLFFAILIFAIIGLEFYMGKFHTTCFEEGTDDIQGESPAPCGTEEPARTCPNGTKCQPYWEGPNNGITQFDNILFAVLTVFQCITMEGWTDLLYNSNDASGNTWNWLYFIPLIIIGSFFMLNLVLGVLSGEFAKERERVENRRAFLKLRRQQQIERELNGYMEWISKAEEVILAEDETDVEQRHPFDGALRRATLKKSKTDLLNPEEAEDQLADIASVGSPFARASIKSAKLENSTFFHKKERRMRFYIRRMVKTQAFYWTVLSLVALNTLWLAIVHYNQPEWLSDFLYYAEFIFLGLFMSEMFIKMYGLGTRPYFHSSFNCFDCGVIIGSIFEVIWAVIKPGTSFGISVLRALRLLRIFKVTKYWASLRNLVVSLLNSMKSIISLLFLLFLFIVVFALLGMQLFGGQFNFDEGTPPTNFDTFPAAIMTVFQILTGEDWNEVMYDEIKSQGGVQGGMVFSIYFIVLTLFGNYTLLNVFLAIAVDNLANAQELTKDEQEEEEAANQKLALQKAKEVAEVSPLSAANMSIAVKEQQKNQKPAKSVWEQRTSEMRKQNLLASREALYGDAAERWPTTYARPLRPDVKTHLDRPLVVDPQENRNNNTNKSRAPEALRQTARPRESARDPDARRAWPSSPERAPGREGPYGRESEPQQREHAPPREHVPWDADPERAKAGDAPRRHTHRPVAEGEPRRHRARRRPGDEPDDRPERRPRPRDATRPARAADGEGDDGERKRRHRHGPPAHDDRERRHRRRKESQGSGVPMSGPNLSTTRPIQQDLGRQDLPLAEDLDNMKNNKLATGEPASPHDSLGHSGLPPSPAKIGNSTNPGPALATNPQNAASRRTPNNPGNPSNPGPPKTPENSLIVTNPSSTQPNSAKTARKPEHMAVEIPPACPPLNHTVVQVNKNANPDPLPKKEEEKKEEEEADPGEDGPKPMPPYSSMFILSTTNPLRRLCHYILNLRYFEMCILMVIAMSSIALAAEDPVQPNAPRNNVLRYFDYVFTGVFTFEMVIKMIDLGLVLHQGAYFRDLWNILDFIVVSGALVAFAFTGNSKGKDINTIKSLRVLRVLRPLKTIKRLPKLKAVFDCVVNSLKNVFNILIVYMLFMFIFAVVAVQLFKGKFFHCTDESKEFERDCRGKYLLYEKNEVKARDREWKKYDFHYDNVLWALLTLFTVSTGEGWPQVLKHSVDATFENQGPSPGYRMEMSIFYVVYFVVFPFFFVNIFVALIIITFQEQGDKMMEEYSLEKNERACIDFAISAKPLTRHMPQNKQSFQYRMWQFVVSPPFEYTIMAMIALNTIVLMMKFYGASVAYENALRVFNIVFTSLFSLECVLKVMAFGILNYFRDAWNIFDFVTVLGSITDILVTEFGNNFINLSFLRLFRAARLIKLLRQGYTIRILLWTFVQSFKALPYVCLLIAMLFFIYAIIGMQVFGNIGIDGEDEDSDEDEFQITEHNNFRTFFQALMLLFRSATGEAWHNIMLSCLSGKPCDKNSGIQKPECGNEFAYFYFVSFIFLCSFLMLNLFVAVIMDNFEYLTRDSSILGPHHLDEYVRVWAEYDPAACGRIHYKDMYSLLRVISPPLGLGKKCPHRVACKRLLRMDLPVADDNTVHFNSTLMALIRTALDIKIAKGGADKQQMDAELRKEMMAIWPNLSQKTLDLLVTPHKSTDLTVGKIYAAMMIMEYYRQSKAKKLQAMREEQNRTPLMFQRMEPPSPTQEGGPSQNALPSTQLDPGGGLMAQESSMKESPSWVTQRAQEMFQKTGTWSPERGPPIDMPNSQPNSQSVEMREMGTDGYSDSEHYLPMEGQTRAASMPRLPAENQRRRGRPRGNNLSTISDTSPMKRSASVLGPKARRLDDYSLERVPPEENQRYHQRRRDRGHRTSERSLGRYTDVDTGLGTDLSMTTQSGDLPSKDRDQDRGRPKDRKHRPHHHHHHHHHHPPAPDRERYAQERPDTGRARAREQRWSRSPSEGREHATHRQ", "assay": "ERF_FR_IC_rCACNA1C_Dihydropyridine: Eurofins (ERF) Calcium Ion Channel Binding (Dihydropyridine Site) LeadHunter Assay for rat Cav1.2 (L-type), conducted at France lab site", "description": "ERF_FR_IC_rCACNA1C_Dihydropyridine is a biochemical, single-readout assay that uses extracted gene-proteins in a cell-free assay. Measurements were taken 1.5 hour after chemical dosing in a 96-well plate. See Cav1.2 (L-type) Rat Calcium Ion Channel Binding (Dihydropyridine Site) Assay, Cerep.ERF_FR_IC_rCACNA1C_Dihydropyridine is an assay component calculated from the ERF_FR_IC_rCACNA1C_Dihydropyridine assay. It is designed to measure radioligand binding using a type of binding reporter as detected by scintillation counting with radiometry technology.Data from the assay component ERF_FR_IC_rCACNA1C_Dihydropyridine was analyzed at the assay endpoint, ERF_FR_IC_rCACNA1C_Dihydropyridine, in the positive analysis fitting direction relative to DMSO as the negative control and baseline of activity. Using a type of binding reporter, loss-of-signal activity can be used to understand changes in binding as they relate to gene CACNA1C. To generalize the intended target to other relatable targets, this assay endpoint is annotated to the ion channel intended target family, where the subfamily is voltage gated (Calcium).\nRat brain cells are incubated for 90 minutes at room temprature with [3H]nitrendipine (0.25 nM) ligand and Nitrendipine as control inhibitor. Test Sample Requirements: Minimum for 1) Screen: 60 ul of 10 mM stock -OR- 1 mg (pre-weighed) for 10 uM final testing. […]", "note": "Active and inactive are the calls of the source. How the source made its calls: active means hit-call score of the fitted dose curve at least 0.9, where 1 is the maximum; inactive means score below 0.9.", "data": [{"smiles": "CCCCC[C@H](O)CC(=O)CCc1ccc(O)c(OC)c1", "values": [{"measurement": "outcome", "result": "inactive"}]}]}
